# Test results reported in PubChem BioAssay (NCATS).
# Results filed as inconclusive are left out. Active and inactive are the calls of the source. Unless noted, the call rests on the fitted dose curve.
# Test system: not listed separately
# Test: qHTS for Inhibitors of the Functional Ribonucleoprotein Complex (vRNP) of Lassa (LASV) Arenavirus: Viability assay - alamar blue signal for LASV Primary Screen (AID 1347083; calls by dose curve; tested in HEK293 reporter line; further: nearly all actives have a fitted effect of over 80% in size)
# Conditions: cell viability, alamar blue fluorescence (LASV minigenome counter-screen); series mostly up to 57.5 µM; activity change, negative = reduced viability: at the top concentration
# On the % scale 0 is the no-effect control and ±100 the full control effect; potency means the concentration at half of the fitted maximal effect.
Structure (SMILES),"activity change, negative = reduced viability",Potency
COc1cc(F)c(F)c(Nc2ccc(I)cc2F)c1NS(=O)(=O)C1(C[C@H](O)CO)CC1,-13% (inactive),–
CCNc1cc(NC2CCC(O)CC2)nc(Nc2ccc3c(ccn3Cc3ccccc3)c2)n1 (stereo not drawn),-36% (inactive),–
Cc1ccc2nc(NC(=O)CSc3nc4c(c(=O)n3-c3ccccc3)SCC4)sc2c1,–,17.2 µM (active)
Cn1cc(C[C@@H](N)C(=O)O)c2ccccc21,0.26% [at 24.7 µM] (inactive),–
CC(C)=CC[C@@H](O)C1=CC(=O)c2c(O)ccc(O)c2C1=O,2.54% (inactive),–
OC[C@H]1O[C@@H](n2cnc3c(NC4CCCC4)ncnc32)[C@H](O)[C@@H]1O,3.92% (inactive),–
COc1ccc(Nc2cc(-c3cnc(N)nc3)nc(N3CCOCC3)n2)cn1,–,3.85 µM (active)
CC(C)C(C)C=CC(C)C1CCC2C3=CC=C4CC(O)CCC4(C)C3CCC21C (stereo not drawn),–,38.5 µM (active)
COc1cc(O)c2c(c1)C1OC1C[C@H](O)[C@H](O)C(=O)C=CC[C@H](C)OC2=O (stereo partly drawn),–,38.5 µM (active)
O=C1NC(O)CCN1[C@@H]1O[C@H](CO)[C@H](O)[C@H]1O (stereo partly drawn),-3.7% (inactive),–
CN(C)C(=O)/N=N/C(=O)N(C)C,3.37% (inactive),–
O=C(Nc1ccc(Oc2ccnc3[nH]ccc23)c(F)c1)c1cccn(-c2ccc(F)cc2)c1=O,-14.5% (inactive),–
CCC(C(=O)O)C1CCC(C)C(C(C)C(O)C(C)C(=O)C(CC)C2OC3(C=CC(O)[C@@]4(CC[C@](C)(C5CC[C@@](O)(CC)C(C)O5)O4)O3)C(C)CC2C)O1 (stereo partly drawn),–,4.85 µM (active)
O=c1[nH]c(=O)n([C@H]2C[C@@H](O)[C@@H](CO)O2)cc1C=CBr,4.44% (inactive),–
CCCn1c(=O)c2[nH]c(-c3cnn(Cc4cccc(C(F)(F)F)c4)c3)nc2n(CC)c1=O,-38.4% (inactive),–
Cc1cc(Cl)ccc1OCCCC(=O)NO,–,24.3 µM (active)
CC(C)c1cc(-c2n[nH]c(=O)n2-c2ccc3c(ccn3C)c2)c(O)cc1O,–,0.243 µM (active)
N[C@@]1(C(=O)O)CS(=O)(=O)[C@H]2[C@H](C(=O)O)[C@H]21,–,19.3 µM (active)
Cc1ccc2nc(NCCN)c3ncc(C)n3c2c1,–,19.3 µM (active)
COc1cc(Nc2ncc(F)c(Nc3ccc4c(n3)N(COP(=O)(O)O)C(=O)C(C)(C)O4)n2)cc(OC)c1OC,–,2.43 µM (active)
CCc1ccc(C(=O)Nc2cc(CN3CCN(C)CC3)cc(C(F)(F)F)c2)cc1C#Cc1cnc2ccnn2c1,–,21.7 µM (active)
CC=C(C)C(=O)O[C@H]1C(C)=C[C@]23C(=O)[C@@H](C=C(CO)[C@@H](O)[C@]12O)[C@H]1[C@@H](C[C@H]3C)C1(C)C,–,4.32 µM (active)
O=C(CCCCCCNC(=O)c1cnc(N(c2ccccc2)c2ccccc2)nc1)NO,–,30.6 µM (active)
NC1=N[C@H]2[C@H](CS[C@H]2CCCCC(=O)O)N1,-16.9% [at 24.7 µM] (inactive),–
C=CCn1c(=O)c2c(nc(-c3ccc(S(=O)(=O)O)cc3)n2C)n(C)c1=O,19.1% (inactive),–
O=C(CCCCCCC(=O)Nc1cccnc1)NO,–,19.3 µM (active)
CC(C)C[C@H](NC(=O)CNC(=O)c1cc(Cl)ccc1Cl)B1OC(=O)CC(CC(=O)O)(C(=O)O)O1 (stereo partly drawn),–,1.93 µM (active)
O=C1NC(=O)C(c2cnc3ccccn23)=C1c1cn2c3c(cccc13)CN(C(=O)N1CCOCC1)CC2,–,6.85 µM (active)
COc1cc(C(=O)N2CCC(N3CCN(C)CC3)CC2)ccc1Nc1ncc2c(n1)N(C)c1ccccc1C(=O)N2C,–,17.2 µM (active)

# Molecular target: Nucleoprotein (Lymphocytic choriomeningitis virus (strain Armstrong)) (UniProt P09992)
# Test: qHTS for Inhibitors of the Functional Ribonucleoprotein Complex (vRNP) of Lymphocytic Choriomeningitis Arenaviruses (LCMV): LCMV Primary Screen - GLuc reporter signal (AID 1347086); further: nearly all actives have a fitted effect of over 70% in size
# Conditions: LCMV minigenome vRNP cell assay, Gaussia luciferase reporter; series mostly up to 57.5 µM; activity change, negative = inhibition: at the top concentration
# Sequence of Nucleoprotein (Lymphocytic choriomeningitis virus (strain Armstrong)) (P09992 whole entry, looked up): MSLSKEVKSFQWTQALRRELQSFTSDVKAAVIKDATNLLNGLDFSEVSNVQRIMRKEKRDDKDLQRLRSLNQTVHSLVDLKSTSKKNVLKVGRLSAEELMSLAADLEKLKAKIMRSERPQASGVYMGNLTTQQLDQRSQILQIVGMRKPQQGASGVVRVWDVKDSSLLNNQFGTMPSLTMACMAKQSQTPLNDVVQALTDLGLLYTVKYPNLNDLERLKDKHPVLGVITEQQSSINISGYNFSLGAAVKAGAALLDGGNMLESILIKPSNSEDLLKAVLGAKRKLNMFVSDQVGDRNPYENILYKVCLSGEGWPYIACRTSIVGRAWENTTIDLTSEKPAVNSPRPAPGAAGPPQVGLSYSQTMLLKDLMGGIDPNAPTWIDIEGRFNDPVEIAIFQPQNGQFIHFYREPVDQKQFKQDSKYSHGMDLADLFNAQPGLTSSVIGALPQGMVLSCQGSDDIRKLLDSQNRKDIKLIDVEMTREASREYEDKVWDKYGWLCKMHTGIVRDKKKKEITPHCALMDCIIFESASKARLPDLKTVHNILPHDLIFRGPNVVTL
Structure (SMILES),"activity change, negative = inhibition",Potency
O=c1[nH]c2cc(Cl)c(Cl)cc2[nH]c1=O,-24.3% (inactive),–
O=C1c2ccccc2-c2n[nH]c3cccc1c23,–,inactive
Oc1ccc(-c2ccc(-c3cc(Nc4cccc(CNC5CC5)c4)n[nH]3)cc2)c(O)c1,–,12.2 µM (active)
CC(C)C[C@H](CC(=O)O)C(=O)N[C@@H](Cc1c[nH]c2ccccc12)C(=O)N[C@@H](C)c1ccccc1,-2.72% (inactive),–
N=c1ccn2c(n1)O[C@H]1[C@H](O)[C@@H](CO)O[C@H]12,21.3% (inactive),–
COc1cc(F)c(F)c(Nc2ccc(I)cc2F)c1NS(=O)(=O)C1(C[C@H](O)CO)CC1,4.99% (inactive),–
Cc1ccc2nc(NC(=O)CSc3nc4c(c(=O)n3-c3ccccc3)SCC4)sc2c1,–,8.63 µM (active)
CC(C)=CC[C@@H](O)C1=CC(=O)c2c(O)ccc(O)c2C1=O,1.91% (inactive),–
OC[C@H]1O[C@@H](n2cnc3c(NC4CCCC4)ncnc32)[C@H](O)[C@@H]1O,-14.5% (inactive),–
CC(C)C(C)C=CC(C)C1CCC2C3=CC=C4CC(O)CCC4(C)C3CCC21C (stereo not drawn),–,7.69 µM (active)
COc1cc(O)c2c(c1)C1OC1C[C@H](O)[C@H](O)C(=O)C=CC[C@H](C)OC2=O (stereo partly drawn),–,34.3 µM (active)
CN(C)C(=O)/N=N/C(=O)N(C)C,-7.86% (inactive),–
CCC(C(=O)O)C1CCC(C)C(C(C)C(O)C(C)C(=O)C(CC)C2OC3(C=CC(O)[C@@]4(CC[C@](C)(C5CC[C@@](O)(CC)C(C)O5)O4)O3)C(C)CC2C)O1 (stereo partly drawn),–,0.968 µM (active)
O=c1[nH]c(=O)n([C@H]2C[C@@H](O)[C@@H](CO)O2)cc1C=CBr,12.6% (inactive),–
Cc1cc(Cl)ccc1OCCCC(=O)NO,16.1% (inactive),–
CC(C)c1cc(-c2n[nH]c(=O)n2-c2ccc3c(ccn3C)c2)c(O)cc1O,–,0.306 µM (active)
N[C@@]1(C(=O)O)CS(=O)(=O)[C@H]2[C@H](C(=O)O)[C@H]21,20.3% (inactive),–
CC=C(C)C(=O)O[C@H]1C(C)=C[C@]23C(=O)[C@@H](C=C(CO)[C@@H](O)[C@]12O)[C@H]1[C@@H](C[C@H]3C)C1(C)C,0.353% (inactive),–
O=C(CCCCCCNC(=O)c1cnc(N(c2ccccc2)c2ccccc2)nc1)NO,-7.55% (inactive),–
NC1=N[C@H]2[C@H](CS[C@H]2CCCCC(=O)O)N1,-9.04% [at 24.7 µM] (inactive),–
C=CCn1c(=O)c2c(nc(-c3ccc(S(=O)(=O)O)cc3)n2C)n(C)c1=O,-18.9% (inactive),–
O=C(CCCCCCC(=O)Nc1cccnc1)NO,-26.7% (inactive),–
O=C1NC(=O)C(c2cnc3ccccn23)=C1c1cn2c3c(cccc13)CN(C(=O)N1CCOCC1)CC2,-31.3% (inactive),–
COc1cc(C(=O)N2CCC(N3CCN(C)CC3)CC2)ccc1Nc1ncc2c(n1)N(C)c1ccccc1C(=O)N2C,–,10.9 µM (active)
